Pf growth 96h: inhibits malaria parasite growth, 96 h | hit rate 6.9% among 320,000 | Potency, µM (top dose mostly 28.7 µM), for the others: top-dose activity change, negative = inhibition, actives largely listed as inhibitors | P. falciparum luciferase reporter growth, 96 h; note: potency is the fitted concentration of half-maximal effect
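Luminescence readout: decreased luciferase signal marks inhibited growth of reporter-expressing P. falciparum in infected red cells (2% hematocrit, 0.05% parasitemia final), exposed to compound two generations (96 h, 37 C, 5% CO2).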
MARV entry inh: blocks Marburg virus binding to or entry into cells | Marburg virus pseudotyped entry inhibition, cell reporter | Potency, µM (titrated, usually from 37.8 µM), for the others: top-dose activity change, negative = inhibition, usual class: inhibitors | hit rate 1.8% among 300,000; calls by dose curve; tested in HEK293 cells; note: potency is the fitted concentration of half-maximal effect
Lassa entry inh: inhibitors of Lassa virus binding or cell entry | Lassa virus pseudotype entry inhibition, cell reporter | AID 540256 | Potency, µM (highest dose often 37.9 µM), inactives show at the top dose activity change, negative = inhibition, actives largely listed as inhibitors | hit rate 1.2% among 300,000; calls by dose curve; tested in HEK293 cells; note: potency is the fitted concentration of half-maximal effect; nearly all actives have a fitted effect of over 50% in size
HCV inh: inhibitors of hepatitis C virus infection; Huh7.5.1 HCVcc-Cre infection, luciferase reporter, 44 h; Potency, µM (series often up to 41.8 µM), for the others: at the top dose activity change, negative = inhibition, usual class: inhibitors; hit rate 3.4% among 340,000; note: potency is the fitted concentration of half-maximal effect
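After 44 h co-culture of compound, cells and HCVcc-Cre (~0.5 moi), substrate is added for 15 min at room temperature and luciferase measured over 15 sec. Cells were seeded at 1,000/well and pre-cultured 4 h.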
Pf growth 48h: inhibits P. falciparum growth in the first generation, 48 h. Potency, µM (series often up to 28.7 µM), for inactives: at the top dose activity change, negative = inhibition, actives largely listed as inhibitors. P. falciparum luciferase growth in erythrocytes, 48 h. hit rate 5.9% among 310,000; note: potency is the fitted concentration of half-maximal effect
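Luciferase-expressing P. falciparum in infected erythrocytes (2% hematocrit, 0.1% parasitemia final) in RPMI 1640/0.5% Albumax were exposed to compound for 48 hours at 37 C, 5% CO2; growth read as luminescence.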
HCMV inh: inhibitors of human cytomegalovirus | hit rate 4.5% among 410,000 | AID 1259415 | activity change, negative = inhibition, % at 57.5 µM | HFF cells, HCMV-luciferase reporter, 72 h; hits give low values; in the data active = activity change below about -60%; inconclusive = no clear call, values can overlap the other calls; inactive = above about -39%
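Compounds were evaluated in HFFs infected with an HCMV luciferase reporter virus (MOI 1 PFU/cell). Luciferase in lysates collected 72 h post infection served as the replication measure.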
* marks the source's active call; other numbers are inactive results; i = inactive; ? = inconclusive; · = no result given; [ ] = another dose, or the depositor's remark. An excerpt weighted towards active compounds, which were near 14% of everything screened. Unless noted, calls come from the whole dose curve; as a rule, active = well fitted inhibition curve with a large enough effect; inconclusive = small, poorly fitted or top-dose-only effect, or another doubt; inactive = no such curve, though single readings can be large or run the other way. % is set by controls: 0 for no effect and ±100 for the full control effect.

SMILES | Pf growth 96h | MARV entry inh | Lassa entry inh | HCV inh | Pf growth 48h | HCMV inh
Cc1cccc(NC(=O)c2oc3ccccc3c2NC(=O)c2cc(=O)c3ccc(C)cc3o2)c1 | · | 0%[46.1 µM] | -1%[46.1 µM] | · | · | 1
COc1ccc([N+](=O)[O-])c(OC)c1C(=O)NC(=O)Nc1c(F)cc(F)cc1F | ? | -1%[46.1 µM] | -10% | -2% | ? | 43
COc1cc(/C=C2/SC(=O)N(CC(=O)N3CCCC3)C2=O)ccc1Oc1ccc([N+](=O)[O-])cn1 | ? | -4% | 4% | ? | ? | ?
Cc1ccc2cc(C3CC(c4cccs4)=NN3S(C)(=O)=O)c(Cl)nc2c1 (stereo not drawn) | ? | · | · | -13% | ? | ?
CC(N)C(=O)NC(C(=O)NC(C)C(=O)Nc1cccc2ccccc12)C(C)C (stereo not drawn) | · | · | · | · | · | 1
CN(C)c1ccc(C(=S)Nc2ccccc2)cc1 | -10% | 14µM* | ? | 5% | 181% | -65*
CC(C)C(=O)Nc1cccc(S(=O)(=O)c2cccc(NC(=O)C(C)C)c2)c1 | ? | ? | 0.63µM* | ? | ? | -25
O=C(CCCc1nc(-c2ccc(Cl)cc2)no1)Nc1cccnc1 | 6% | -49% | ? | ? | 8% | -72*
CC(=O)/C=C/c1ccccc1Oc1c(F)c(F)nc(F)c1F | 9.3µM* | · | · | -19% | ? | -67*
CCc1cccc(C)c1NC(=O)c1cc(CN2CCCC2)on1 | · | · | 22%[46.1 µM] | · | · | -12
N#CC(C(=O)NCCc1ccccc1)c1nc2ccccc2nc1N1CCCCC1 (stereo not drawn) | 54% | -4% | 5% | -12% | ? | -38
COc1cccc(C2CC(c3ccc(Br)cc3)=NN2C(=O)c2ccncc2)c1OC (stereo not drawn) | ? | ? | ? | ? | 12µM* | -11
C=CC[N+]1(CC#Cc2ccccc2)CCCC1 | 20% | ? | -5%[46.1 µM] | -7% | ? | -27
N#CCC(CNc1ncc(C(F)(F)F)cc1Cl)OC(=O)c1cccc(C(F)(F)F)c1 (stereo not drawn) | 5.9µM* | ? | -1% | 9% | ? | -25
COC(=O)[C@@H]1[C@@H](C)N(CCc2cc(OC)c(OC)c(OC)c2)C(=O)N[C@H]1c1ccccc1 | · | -31%[14.2 µM] | · | · | · | ·
Cc1cc2c(NCCc3ccccc3)ncnc2s1 | -1% | 7.1µM* | ? | 5.6µM* | 14% | -88*
CCn1c2ccccc2c2cc(/C(C)=N/O)ccc21 | 42% | ? | 5% | 10µM* | -1% | 13
O=S(=O)(NCCC(c1ccc(F)cc1)c1ccco1)c1ccccc1 (stereo not drawn) | -58% | -9% | -18% | ? | ? | ?
CCO[C@H]1OC(C(=O)N2CCN(Cc3ccccc3)CC2)=C[C@@H](c2ccc(C(F)(F)F)cc2)[C@@H]1CCCO | 1.5µM* | · | · | ? | ? | -86*
Cc1ccccc1NC(=O)c1c(C)oc2ccc(O)c(CN3CCCCCC3)c12 | · | ? | -21%[46.1 µM] | · | · | -30
O=C(N/N=C(\Cc1ncc[nH]1)c1ccccc1)c1ccccc1 | ? | · | · | · | 19% | -78*
CN(C)CC/C=C1\c2ccccc2COc2ccccc21 | ? | 4µM* | ? | ? | ? | -10
CC(C)NC(=S)N1CCN(C/C=C/c2ccccc2)CC1 | ? | 0%[46.1 µM] | -4% | -10% | -6% | -35
CCc1ccc(C(=O)CSc2nc3cc(S(=O)(=O)N4CCOCC4)ccc3n2CC)cc1 | 10µM* | ? | -5% | ? | ? | 1
Cc1cccc(C(=O)Nc2ccccc2SCC2CSc3nc4ccccc4c(=O)n32)c1 (stereo not drawn) | -26% | 0.89µM* | 6.3µM* | -13% | ? | -75*
SMILES | Pf growth 96h | MARV entry inh | Lassa entry inh | HCV inh | Pf growth 48h | HCMV inh
Cc1ccc(NC(=O)[C@@H](c2ccccc2)N2Cc3ccccc3C2=O)cc1 | · | -4%[46.1 µM] | -4%[46.1 µM] | · | · | -7
COc1ccc(CNC(=O)C2CCCN(C(=O)N3CCOc4ccccc43)C2)cc1 (stereo not drawn) | · | · | -17%[46.1 µM] | · | · | -18
Clc1cccc(N2CCN(c3ncnc4c3nc3n4CCCC3)CC2)c1 | · | ? | 4%[46.1 µM] | · | · | 53
O=C1Nc2c(Cl)cc(Cl)cc2C12Nc1ccccc1S2 (stereo not drawn) | · | · | · | · | · | -22
CCOc1cc(C)nc(N2CCCC(C(=O)NCc3ccccc3F)C2)n1 (stereo not drawn) | · | -16% | 6% | -24% | 2.9µM* | 111
N/C(=N\OC(=O)c1ccc(Br)cc1)c1ccccc1 | i | 10% | -15% | ? | -58% | 51
CCCCN=C[C@]12CCC(O)CC1(O)CCC1[C@@H]2CC[C@]2(C)[C@H](C3C=CC(=O)O3)CCC12O (stereo partly drawn) | -3% | 3.5µM* | ? | 4.5µM* | · | -97*
COc1cc(C(=O)NC(=S)N(C)Cc2ccccc2)cc(OC)c1OC | ? | 9%[46.1 µM] | -25% | 1% | -15% | -28
Cc1ccccc1OCC(=O)N(Cc1nc(-c2ccccc2)no1)C(C)C | -8% | ? | -10% | 0% | ? | -18
O=C(O)c1ccc(Nc2nc3ccccc3nc2NS(=O)(=O)c2ccc(F)cc2)cc1 | -19% | · | · | 16% | 18% | 21
CCc1nc(Nc2ccc3c(c2)OCO3)c2oc3ccccc3c2n1 | ? | ? | -4% | ? | ? | -23
CN1CCCN=C1/C=C/c1cccs1 | -17% | -2% | 10% | · | 15% | -30
O=C(c1ccccc1)c1ccc(CN2C(=O)c3ccccc3C2=O)o1 | 7% | 12% | 2% | 1% | 4% | 6
CC1CCN(c2nc3c(c(=O)n(C)c(=O)n3C)n2Cc2ccccc2)CC1 | ? | -23% | 7.3µM* | ? | 13µM* | -31
CC(=O)OCCNC(=O)c1cc2ccccc2oc1=O | 1.7µM* | ? | 7% | 12% | 13% | 4
Cc1cc(Nc2cccc(Cl)c2)c2ccccc2n1 | 8% | · | · | ? | ? | ?
CCS(=O)(=O)c1nc2ccccc2n1Cc1ccccc1Cl | 10µM* | · | · | ? | ? | -67*
Brc1ccc(-c2cn3ccccc3n2)cc1 | -19% | ? | 2.8µM* | -13% | 380% | 68
O=C(CN1CCCC1)Nc1sc2c(c1C(=O)Nc1ccc(Br)cc1)CCC2 | ? | -5% | 13% | -22% | 12µM* | 37
CCOc1ccc(NC(=S)NCc2ccc3[nH]c(C)cc3c2)cc1 | -2% | 2% | 2.9µM* | 11µM* | ? | -13
CC(=O)N(c1cc(C)ccc1C)c1ccccc1[N+](=O)[O-] | · | ? | 19%[46.1 µM] | 0% | · | -63*
CC(C)CC(=O)/C=C/n1c(=S)oc2ccccc21 | ? | -16% | 13% | 14µM* | ? | 57
CC(=O)Nc1ccc(NC(=O)c2cc([N+](=O)[O-])cc([N+](=O)[O-])c2)cc1 | 34% | 5%[46.1 µM] | -1%[46.1 µM] | -1% | -100% | -29
